In PubChem BioAssay:
Calls of active or inactive are those of the source.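 Rule for the calls: active = viability loss from added drug above about 55%, and viability with drug at most 40%, in both replicates (limit read from the data, passing the limit was not always enough); inconclusive = both conditions met in only one replicate; inactive = neither replicate meets both conditions.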

Experiment: reversal of MRP1-mediated doxorubicin resistance, pilot screen, H69AR cells, doxorubicin co-treatment (AID 601)
Conditions: H69AR cells + 2 uM doxorubicin, CellTiter-Glo, 72 h; at 10 µM; stronger effect = higher value

SMILES | differential viability (reversal)
CCOc1ccc2nc(SCC(=O)Nc3ncccn3)[nH]c2c1 | 18.1% (inactive)
CCCC(=O)Nc1nnc(CC(=O)N2CCCC2)s1 | 7.37% (inactive)
Cc1csc(SCCn2c(N3CCCC3)nc3c2c(=O)[nH]c(=O)n3C)n1 | -4.86% (inactive)
Cc1ccccc1NC(=O)CN1CCC(NC(=O)Nc2ccccc2)CC1 | -4.37% (inactive)
COc1cc2c(=O)nc3n(c2cc1OC)C(c1ccccc1)N=C(N)N3 (centres undefined) | -2.35% (inactive)
CCOC(=O)c1[nH]c2cc(OC)c(OC)cc2c1NC(=O)C(C)N1CCN(Cc2ccccc2)CC1 (centres undefined) | -6.81% (inactive)
O=C(Nc1ncnc2sc3c(c12)CCC3)c1ccco1 | -2.91% (inactive)
CC(C)(C#N)Nn1cnnc1 | -4.76% (inactive)
CCC1CCCCN1CCCNC(=O)c1ccc(CS(=O)(=O)Cc2ccccc2F)o1 (centres undefined) | -12.3% (inactive)
COc1cccc(OCc2nnc(SCC(=O)OCc3ccccc3)o2)c1 | 5.81% (inactive)
CC(=O)[C@H]1[C@H](C#N)C[C@H]2[C@@H]3CC=C4C[C@@H](O)CC[C@]4(C)[C@H]3CC[C@@]21C | 1.78% (inactive)
Cc1ccc(CNc2cc(-c3nn4c(C)nnc4s3)ccc2C)s1 | 18.3% (inactive)
Cn1c(=O)c2c(nc(Br)n2CCSc2nnnn2-c2ccccc2)n(C)c1=O | -14.9% (inactive)
COc1ccc(NS(=O)(=O)c2ccc(N)cc2)nn1 | 8.44% (inactive)
CC(=O)NCCC(=O)Nc1ccc(C)c(F)c1 | -17% (inactive)
Clc1ccccc1CN1CCc2sccc2C1 | 19.9% (inactive)
Cn1c(=O)[nH]c(=O)c2c1nc(Br)n2Cc1ccccc1F | 16.6% (inactive)
Cc1cc(NC(=O)CSc2nc(C3CC3)nc3sc4c(c23)CCC(C)C4)no1 (centres undefined) | 15.6% (inactive)
Cc1csc(NC(=O)c2cccs2)n1 | 3.83% (inactive)
O=C(NC1CCCC1)C(NS(=O)(=O)c1cccc2nsnc12)c1ccccc1 (centres undefined) | -2.47% (inactive)
O=C(CSc1nnc(Cc2ccccc2)n1-c1cccc(Cl)c1)N1CCOCC1 | 4.24% (inactive)
Cc1ccc(-n2c(C)cc3c2CCCC3=O)cc1 | -0.79% (inactive)
COc1ccc(-n2c(SCC(N)=O)nc3sc4c(c3c2=O)CCN(C)C4)cc1 | -9.52% (inactive)
CCOC(=O)C1CCN(C(=O)Nc2ccc3nc(C)c(C)nc3c2)CC1 | 15.9% (inactive)

Same assay, conditions: H69AR cells + 2 uM doxorubicin, CellTiter-Glo, 72 h; measured here: viability with 2 uM doxorubicin; at 10 µM; stronger effect = lower value

SMILES | viability
O=C1C2ON(c3ccc(Cl)cc3)C(c3ccco3)C2C(=O)N1c1ccccc1 (centres undefined) | 91.2%
CCOC(=O)N1CCN(C(=O)c2ccc3c(=O)n(Cc4ccc(OC)cc4)c(=S)[nH]c3c2)CC1 | 25.1%
O=C(O)/C=C/c1ccc(O)c(O)c1 | 92.5%
COC(=O)Nc1sc2c(c1C(N)=O)CCCCCC2 | 80.2%
CC1(C)NC(=O)N(CC(O)CN2CCCC2)C1=O (centres undefined) | 94.2%
Cc1cc(=O)n2nc(N3CCCC(C(=O)N4CCc5ccccc54)C3)sc2n1 (centres undefined) | 88.7%
CCN(CC)S(=O)(=O)c1cccc(-c2nnc(SCCOc3ccccc3C)o2)c1 | 69.3%
CCOC(=O)CSC1=C(C#N)C(c2ccc3c(c2)OCO3)CC(=O)N1 (centres undefined) | 65.5%
N#CC1=C(N)OC2=C(CCC/C2=C/c2ccoc2)C1c1ccoc1 (centres undefined) | 77.9%
O=C(NCc1ccc2c(c1)OCO2)C1CCC(CNS(=O)(=O)c2ccccc2)CC1 (centres undefined) | 93.7%
COC(=O)CCN(C(=O)c1ccc2c(c1)OCO2)c1ccccn1 | 90.7%
CC1CCCc2sc3nc(NCc4ccco4)n4ncnc4c3c21 (centres undefined) | 85%
CCC(=O)OC1(C#CCOc2ccc(OC)cc2)CCN(C)CC1 | 103%
O=C(CCCCn1c(=O)c2ccccc2n(Cc2ccc(Cl)cc2)c1=O)NCc1ccco1 | 43%
CC1CNCCN1S(=O)(=O)c1cccc2cnccc12 (centres undefined) | 96.2%
CN(Cc1ccccc1)C(=O)c1cc(-c2ccc(Br)cc2)on1 | 95.3%
CCOc1ccc2nc(SCC(=O)Nc3ncccn3)[nH]c2c1 | 86.6%
CCCC(=O)Nc1nnc(CC(=O)N2CCCC2)s1 | 89.5%
Cc1csc(SCCn2c(N3CCCC3)nc3c2c(=O)[nH]c(=O)n3C)n1 | 105%
Cc1ccccc1NC(=O)CN1CCC(NC(=O)Nc2ccccc2)CC1 | 89.1%

SMILES | viability
COc1cc2c(=O)nc3n(c2cc1OC)C(c1ccccc1)N=C(N)N3 (centres undefined) | 99.4%
CCOC(=O)c1[nH]c2cc(OC)c(OC)cc2c1NC(=O)C(C)N1CCN(Cc2ccccc2)CC1 (centres undefined) | 66.1%
O=C(Nc1ncnc2sc3c(c12)CCC3)c1ccco1 | 83%
CC(C)(C#N)Nn1cnnc1 | 90.7%
CCC1CCCCN1CCCNC(=O)c1ccc(CS(=O)(=O)Cc2ccccc2F)o1 (centres undefined) | 105%
COc1cccc(OCc2nnc(SCC(=O)OCc3ccccc3)o2)c1 | 91.2%
CC(=O)[C@H]1[C@H](C#N)C[C@H]2[C@@H]3CC=C4C[C@@H](O)CC[C@]4(C)[C@H]3CC[C@@]21C | 85.2%
Cc1ccc(CNc2cc(-c3nn4c(C)nnc4s3)ccc2C)s1 | 40.5%
Cn1c(=O)c2c(nc(Br)n2CCSc2nnnn2-c2ccccc2)n(C)c1=O | 95.3%
COc1ccc(NS(=O)(=O)c2ccc(N)cc2)nn1 | 95.3%
CC(=O)NCCC(=O)Nc1ccc(C)c(F)c1 | 108%
Clc1ccccc1CN1CCc2sccc2C1 | 79.1%
Cn1c(=O)[nH]c(=O)c2c1nc(Br)n2Cc1ccccc1F | 70.2%
Cc1cc(NC(=O)CSc2nc(C3CC3)nc3sc4c(c23)CCC(C)C4)no1 (centres undefined) | 86.4%
Cc1csc(NC(=O)c2cccs2)n1 | 85.8%
O=C(NC1CCCC1)C(NS(=O)(=O)c1cccc2nsnc12)c1ccccc1 (centres undefined) | 81.5%
O=C(CSc1nnc(Cc2ccccc2)n1-c1cccc(Cl)c1)N1CCOCC1 | 81.3%
Cc1ccc(-n2c(C)cc3c2CCCC3=O)cc1 | 94.1%
COc1ccc(-n2c(SCC(N)=O)nc3sc4c(c3c2=O)CCN(C)C4)cc1 | 111%
CCOC(=O)C1CCN(C(=O)Nc2ccc3nc(C)c(C)nc3c2)CC1 | 79.6%
